Compounds with a hit are over-represented: about 4.1% of the library has one in this group of screens.
NALP1 yeast inh = NALP1 inflammasome inhibitors in reconstituted yeast, colorimetric, S. cerevisiae, triplicate retest; S. cerevisiae NALP1/ASC/caspase-1 growth, X-gal OD620, 72 h; AID 2071, 2009; inhibition, % at 10 µM; hit rate 0.61% among 280,000; in the data active = inhibition mostly above about 24%, no sharp cut-off; inactive = mostly below about 32%
tim23-1 inh = growth inhibitors of tim23-1 mutant yeast, primary screen, luminescence, uHTS. hit rate 1.3% among 330,000. inhibition, % at 20 µM. S. cerevisiae tim23-1 growth, BacTiter-Glo luminescence, 24 h. AID 463212, 2010;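 active = growth inhibition of the mutant yeast at or above 50%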;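 also: temperature-sensitive mutant grown at 25 °C; plate controls were DMSO-treated mutant yeast for no effect and medium wells lacking yeast for full effect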
tim10-1 inh = growth inhibitors of tim10-1 mutant yeast, primary screen, luminescence, uHTS | inhibition, % at 20 µM | AID 463190, 2010 | hit rate 2.2% among 330,000 | S. cerevisiae tim10-1 ts strain growth, BacTiter-Glo, 24 h;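 active = inhibition of at least 40%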;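 also: mutant grown at 25 °C; 0% = DMSO wells with yeast and 100% = wells holding no yeast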
TIM10 inh = growth inhibitors of isogenic TIM10 control yeast, primary screen, counter-screen for tim10-1 yeast inhibitor project, luminescence, uHTS; S. cerevisiae TIM10 strain growth, BacTiter-Glo luminescence, 24 h; inhibition, % at 10 µM; hit rate 1.4% among 330,000; AID 463195, 2010;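 active = inhibition of 40% or more at the single tested concentration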;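 also: wild-type TIM10 isogenic control strain grown at permissive 25 °C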
NLRP3 yeast inh = NALP3 inflammasome inhibitors in reconstituted yeast, primary screen, luminescence, uHTS | AID 2825, 2010 | hit rate 0.39% among 330,000 | Yeast reconstituted NLRP3/ASC/caspase-1, beta-gal luminescence, 24 h | inhibition, % at 10 µM;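 active = inhibition of 50% or more; inactive = inhibition below 50%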;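 also: plate controls were induced DMSO wells for no effect and uninduced yeast grown without galactose for full effect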
tim10-1 confirm = growth inhibitors of tim10-1 mutant yeast, confirmation, single concentration, luminescence, S. cerevisiae | S. cerevisiae tim10-1 ts strain growth, BacTiter-Glo, 24 h | hit rate 56% among 7,400 | shares compounds with tim10-1 inh | inhibition, % at 20 µM;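 active = inhibition of yeast growth at or above a set limit in either of two repeat tests at 20 µM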;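 also: tim10-1 mutant grown at permissive 25 °C to find synthetic lethal compounds; 0% = DMSO yeast wells and 100% = medium wells without yeast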
* hit, by the source's call; . = not tested or not shown.

SMILES	NALP1 yeast inh	tim23-1 inh	tim10-1 inh	TIM10 inh	NLRP3 yeast inh	tim10-1 confirm
O=C(CNC1CCCCC1)Nc1cccc([N+](=O)[O-])c1	.	3.2	-3.7	0.3	15.1	.
COc1ccc(CNC(=O)c2nc(S(=O)(=O)Cc3ccccc3)ncc2Cl)cc1	2.9	42.1	58.8*	29.0	-7.8	30.8*
O=CNC1CCCc2c1[nH]c1ccc(Cl)cc21 (stereo not given)	-15.8	32.7	44.5*	30.1	7.8	27.9
Cc1ccc(S(=O)(=O)CC(=O)N2CCN(c3ccc(F)cc3)CC2)cc1	11.1	6.0	5.6	11.1	3.5	.
CCOC(=O)c1csc(N/N=C2\CCCc3ccccc32)n1	2.2	41.5	48.4*	25.7	-19.7	20.6
Brc1ccc(-c2nnc(-c3cccnc3)c3conc23)cc1	.	43.6	50.7*	18.3	30.9	14.7
OCC1(Cc2cccc(Cl)c2)CCCN(Cc2ccc3cc(F)ccc3n2)C1 (stereo not given)	15.4	33.2	47.9*	23.2	0.6	21.2
CC(C)N(CCO)C(=O)CCc1nnc(Cc2cccc(C(F)(F)F)c2)o1	-9.8	7.5	8.8	-11.9	6.4	.
O=C1c2ccccc2NC(c2ccc(Cl)cc2Cl)N1Cc1ccccc1 (stereo not given)	32.1	34.7	23.2	20.2	12.5	.
CC1C(C#N)=C(N)OC2=C1C(=O)CC(c1ccccc1)C2 (stereo not given)	-18.0	39.7	30.6	28.9	5.1	.
CC(C)(C)C(=O)NC(=S)Nc1ccc(Cc2ccncc2)cc1	19.9	37.8	44.3*	31.8	43.6	30.0
CC1(C)c2[nH]c3ccccc3c2C[C@@H]2C(=O)N(Cc3ccc(F)cc3)C(=O)N21	.	48.6	44.6*	39.4	13.1	22.5
CCCNC(=S)N1CCN(c2nc(C)nc3sc4c(c23)CCCC4)CC1	0.4	25.7	42.5*	31.7	16.0	16.3
COc1cc(/C=C(/C#N)c2nc3ccccc3[nH]2)ccc1OCc1ccc(C(=O)O)o1	2.0	14.0	13.5	4.8	12.5	.
Cc1cc(C(F)(F)F)n(-c2nc(C(=O)N/N=C/c3ccc(F)cc3)cs2)n1	8.7	11.6	42.1*	14.5	20.5	20.4
Cc1ccc(-c2csc3ncnc(N4CCN(c5ccccc5O)CC4)c23)cc1	15.6	43.9	44.2*	-7.4	10.6	5.4
O=C(Nc1cccc2ccccc12)N1CCN(c2ccccc2)CC1	10.1	2.9	-15.4	-10.8	22.7	.
CCCNC(=O)CSc1nc(COc2ccccc2)nc2ccccc12	-2.4	10.6	24.1	-21.3	42.3	.
Cc1ccc(S(=O)(=O)NCC(c2ccco2)S(=O)(=O)c2ccccc2)cc1 (stereo not given)	.	27.4	43.5*	4.9	12.7	32.6*
O=C(CCNC(=O)c1ccc(Br)cc1)Nc1nccs1	-4.6	-12.8	-1.0	-44.1	1.2	.
C=CCNC(=O)c1cc2sccc2n1C	.	-4.3	-12.9	-22.6	8.5	.
CCOC(=O)C1CCCN(C(=O)c2ccc3oc(CCc4ccccc4)nc3c2)C1 (stereo not given)	17.2	30.0	42.2*	10.1	7.8	7.8
O=C(NC(=S)Nc1ccccc1O)c1ccc(Cl)cc1Cl	-12.2	42.7	42.7*	12.0	3.9	26.8
COc1ccccc1-n1c(SCC(=O)NC2CCS(=O)(=O)C2)nc2cc([N+](=O)[O-])ccc21 (stereo not given)	23.0	2.7	9.9	7.0	1.5	.
COc1c(C)cc(Br)cc1C(=O)Nc1cccc(NC(=O)c2ccco2)c1	11.7	42.3	42.3*	35.7	26.3	35.8*
SMILES	NALP1 yeast inh	tim23-1 inh	tim10-1 inh	TIM10 inh	NLRP3 yeast inh	tim10-1 confirm
COC(=O)c1cccc(S(=O)(=O)N2CCN(c3nc4ccccc4s3)CC2)c1	-10.6	12.1	11.4	13.5	11.2	.
O=C(Nc1cccc(F)c1)c1ccc(S(=O)(=O)N2CCCCC2)cc1	7.0	15.9	-0.1	7.7	35.1	.
CC1(C)CSC(=S)N1S(=O)(=O)c1ccccc1	2.1	4.8	-28.9	-10.5	48.8	.
COc1ccc(OC)c(NC(=S)NCCSc2ccc(C)cc2)c1	19.7	42.2	44.2*	32.8	28.5	13.6
C=CCOc1ccc(/C=C2\SC(=S)N(NS(=O)(=O)c3ccc(C)cc3)C2=O)cc1	-17.2	34.2	24.6	34.3	24.1	.
COc1ccc(-n2nc(C(=O)Nc3ccc(OC)c(OC)c3)c3c4ccccc4n(C)c3c2=O)cc1	12.1	5.1	41.1*	17.4	-4.8	-1.2
CCc1nnc(NC(=O)CCC(=O)NC2CCCC2)s1	4.1	-12.8	-6.8	-4.3	15.5	.
CCC(=O)Nc1ccc(S(=O)(=O)Nc2ccc(Cl)nn2)cc1	28.4	14.2	8.9	6.6	9.1	.
CC(=O)Cc1cc2cc([N+](=O)[O-])ccc2oc1=O	8.1	12.9	0.3	8.3	2.1	.
CC(C)NC(=O)Cn1cc(S(=O)(=O)N2CCCC2)c(S(=O)(=O)N2CCCC2)c1	13.6	-8.4	0.2	-2.3	-3.8	.
CC1(C)Oc2ccc(C(=O)NC3CCCC3)cc2N(CC(=O)NC2CCCCC2)C1=O	9.2	15.9	4.8	15.6	6.5	.
C=CCn1c(N)c(C(=O)Nc2cccc(C)c2)c2nc3ccccc3nc21	1.6	10.6	61.0*	28.3	11.5	48.6*
N/C(=N\OC(=O)c1cc(Cl)ccc1Cl)c1cccnc1	-4.7	-5.2	40.7*	21.5	-21.9	25.3
Nc1ncnc2c1ncn2[C@@H]1O[C@H](CNCc2c(OCc3ccccc3F)ccc3ccccc23)[C@@H](O)[C@H]1O	.	-34.7	-10.9	2.8	11.3	.
O=C(NCc1cnc2ccccn12)C1CCC(=O)N(Cc2cccc(F)c2)C1 (stereo not given)	7.3	11.4	10.1	5.2	4.1	.
CC(C)C[C@@H](CSc1ccc(Br)cc1)N1CCN(CC(C)C)CCC1=O	-6.6	4.2	40.2*	0.1	22.6	32.2*
COc1ccc(CNC(=O)Cn2cc(C(F)(F)F)ccc2=O)cc1	10.2	-11.4	-12.9	-11.1	1.0	.
Cn1c(N)c(C(=O)COC(=O)C2CC(=O)N(Cc3ccccc3)C2)c(=O)n(C)c1=O (stereo not given)	-22.5	13.4	3.6	9.3	-11.2	.
C=C(C)C1Cc2c(C)nn(-c3nc(C)cc(C)n3)c2C1 (stereo not given)	13.4	24.3	42.4*	10.8	-8.8	23.0
CCN(CC)S(=O)(=O)c1cccc(C(=O)OCC(=O)NC(C)c2ccccc2)c1 (stereo not given)	-5.2	12.4	-1.7	9.7	15.6	.
CC(C)(C)c1ccc(/C=C(\C#N)C(=O)NCCN2CCOCC2)cc1	-1.7	43.4	40.1*	32.4	15.1	32.5*
CC(=O)CSc1nnc(-c2ccc(S(=O)(=O)N3CCC(C)CC3)cc2)o1	.	29.0	41.6*	28.7	-2.0	24.4
Cc1ccc(/C=C/C(=O)c2c(C)nc3ccccn23)cc1	22.3	34.8	37.2	38.9	19.8	.
CCc1nnc(NC(=O)COc2ccc([N+](=O)[O-])cc2)s1	0.6	-17.6	-20.8	-23.2	-2.7	.
